Assays:
Assay in all cases: relative growth (AUC of 72 h growth curve relative to DMSO control, dAUC) (ratio); higher = more growth (less inhibition), active = hit call of the paper
Conditions in all cases: 20 µM;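 active = growth AUC significantly below the DMSO wells by Dunnett test; inactive = the rest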
[1] = tested on: Aeromonas 1 (Aeromonas sp. AE235)
Summary of the method: (§1)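 Whole sediment communities and bacterial isolates from Icelandic stream sediments and Silwood Park soil were brought to carrying capacity in Luria–Bertani medium. They were then diluted 1:100 into 96-well plates with each chemical at 20 µM in 1% DMSO, and A600 was recorded every hour for 72 h. The area under each growth curve, integrated by spline, was averaged across three biological replicates. This figure, divided by the mean of the DMSO controls, gives relative growth (dAUC).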

[2] = tested on: Aeromonas 2 (Aeromonas sobria)
Summary of the method: as §1

[3] = tested on: Aeromonas 3 (Aeromonas popoffii)
Summary of the method: as §1

[4] = tested on: Argrobacterium 1 (Agrobacterium sp.)
Summary of the method: as §1

[5] = tested on: Arthrobacter 1 (Arthrobacter humicola)
Summary of the method: as §1

[6] = tested on: Arthrobacter 2 (Arthrobacter humicola)
Summary of the method: as §1

[7] = tested on: Arthrobacter 3 (Arthrobacter sp.)
Summary of the method: as §1

[8] = tested on: Community 4
Summary of the method: as §1

[9] = tested on: Community 6
Summary of the method: as §1

[10] = tested on: Community 7
Summary of the method: as §1

[11] = tested on: Community 8
Summary of the method: as §1

[12] = tested on: Community 9
Summary of the method: as §1

[13] = tested on: Flavobacterium 1 (Flavobacterium glaciei)
Summary of the method: as §1

[14] = tested on: Flavobacterium 2 (Flavobacterium succinicans)
Summary of the method: as §1

[15] = tested on: Hymenobacter 1 (Hymenobacter glaciei)
Summary of the method: as §1

[16] = tested on: Microbacterium 1 (Microbacterium arborescens)
Summary of the method: as §1

[17] = tested on: Neobacillus 1 (Neobacillus soli)
Summary of the method: as §1

[18] = tested on: Oryzobacter 1 (Oryzobacter terrae)
Summary of the method: as §1

[19] = tested on: Paenibacillus 1 (Paenibacillus castaneae)
Summary of the method: as §1

Measured: relative growth

CC(COc1ccc(Oc2ccccc2)cc1)Oc1ccccn1 (stereo unspecified)
inactive: [1] 1.04 | [2] 0.997 | [3] 1.08 | [4] 1.09 | [5] 1.11 | [6] 0.937 | [7] 0.925 | [8] 1.08 | [9] 1.07 | [10] 1.05 | [11] 1.06 | [12] 1.04 | [13] 0.975 | [14] 1.02 | [15] 1.07 | [16] 1.05 | [17] 1.09 | [18] 1.11 | [19] 1.05

O=C(Nc1ccccc1-c1ccc(Cl)cc1)c1cccnc1Cl
inactive: [1] 1.02 | [2] 0.995 | [3] 1.04 | [4] 0.962 | [5] 0.891 | [6] 1.01 | [7] 0.869 | [8] 1.01 | [9] 1.01 | [10] 1 | [11] 1.03 | [12] 0.999 | [13] 1.04 | [14] 1 | [15] 1.11 | [16] 1.01 | [17] 1.06 | [18] 0.99 | [19] 1.02

CC1(C)CON(Cc2ccccc2Cl)C1=O
inactive: [1] 0.978 | [2] 0.966 | [3] 1.01 | [4] 1 | [5] 0.963 | [6] 0.879 | [7] 1.08 | [8] 0.973 | [9] 0.946 | [10] 1.08 | [11] 1.04 | [12] 1.02 | [13] 1.02 | [14] 0.941 | [15] 0.974 | [16] 1 | [17] 0.965 | [18] 1.13 | [19] 0.973

CCCCOC(=O)[C@H](C)Oc1ccc(Oc2ccc(C#N)cc2F)cc1
inactive: [1] 1.04 | [2] 1.07 | [3] 1.05 | [4] 1.11 | [5] 1.11 | [6] 0.875 | [7] 0.882 | [8] 1.03 | [9] 1.03 | [10] 1.07 | [11] 0.995 | [12] 1.06 | [13] 1.13 | [14] 0.955 | [15] 1.03 | [16] 1.04 | [17] 1.03 | [18] 1.06 | [19] 1.1

Cc1c(COC(=O)[C@@H]2[C@H](/C=C(\Cl)C(F)(F)F)C2(C)C)cccc1-c1ccccc1 (racemic)
inactive: [1] 0.988 | [2] 0.992 | [3] 1.05 | [4] 1.06 | [5] 1.17 | [6] 0.833 | [7] 0.786 | [8] 0.998 | [9] 1.05 | [10] 1.06 | [11] 1.1 | [12] 0.947 | [13] 0.869 | [14] 1 | [15] 1.06 | [16] 1.05 | [17] 0.943 | [18] 1.07 | [19] 0.975

CCOc1cc(Oc2ccc(C(F)(F)F)cc2Cl)ccc1[N+](=O)[O-]
active: [19] 0.735
inactive: [1] 0.962 | [2] 0.975 | [3] 0.966 | [4] 1.01 | [5] 1.02 | [6] 0.848 | [7] 1.01 | [8] 0.905 | [9] 0.907 | [10] 0.968 | [11] 1.04 | [12] 0.975 | [13] 1.05 | [14] 0.971 | [15] 1.03 | [16] 1.07 | [17] 1.01 | [18] 1.03

COCC(=O)N(c1c(C)cccc1C)[C@H](C)C(=O)OC
inactive: [1] 0.971 | [2] 1.01 | [3] 1.02 | [4] 1 | [5] 0.981 | [6] 1.03 | [7] 1.04 | [8] 1.21 | [9] 1.08 | [10] 0.993 | [11] 1.06 | [12] 1.1 | [13] 1.05 | [14] 1.02 | [15] 1.08 | [16] 1.03 | [17] 1.01 | [18] 0.955 | [19] 1.05

CS(=O)(=O)c1cc(C(F)(F)F)ccc1C(=O)c1cnoc1C1CC1
inactive: [1] 1.02 | [2] 1.01 | [3] 1.04 | [4] 1.01 | [5] 1.1 | [6] 1.08 | [7] 1.04 | [8] 1.14 | [9] 1.13 | [10] 0.983 | [11] 1.02 | [12] 1.09 | [13] 1.01 | [14] 1.07 | [15] 1.04 | [16] 1.02 | [17] 1.06 | [18] 0.94 | [19] 1.13

CC(C)NC(=O)N1CC(=O)N(c2cc(Cl)cc(Cl)c2)C1=O
inactive: [1] 0.998 | [2] 0.934 | [3] 1.01 | [4] 0.984 | [5] 1.06 | [6] 0.957 | [7] 0.841 | [8] 0.925 | [9] 0.969 | [10] 1.07 | [11] 0.959 | [12] 0.94 | [13] 0.854 | [14] 0.973 | [15] 0.959 | [16] 0.984 | [17] 0.961 | [18] 1.02 | [19] 0.996

CCC(C)(C)C(=O)OC1=C(c2ccc(Cl)cc2Cl)C(=O)OC12CCCCC2
inactive: [1] 0.99 | [2] 0.957 | [3] 1 | [4] 1.01 | [5] 0.721 | [6] 0.892 | [7] 0.892 | [8] 1.03 | [9] 1.08 | [10] 1.13 | [11] 0.972 | [12] 1.05 | [13] 0.794 | [14] 1.02 | [15] 1.01 | [16] 0.978 | [17] 1 | [18] 1.03 | [19] 0.964

COc1cc(C)c(C(=O)c2c(OC)ccc(Br)c2C)c(OC)c1OC
inactive: [1] 1.07 | [2] 1.03 | [3] 1.1 | [4] 1.04 | [5] 1.15 | [6] 0.768 | [7] 0.949 | [8] 1.1 | [9] 1.05 | [10] 0.987 | [11] 1.08 | [12] 1.12 | [13] 0.992 | [14] 1.02 | [15] 1.16 | [16] 1.03 | [17] 1.06 | [18] 1.07 | [19] 0.965

CCc1cc(C)cc(CC)c1-c1c(OC(=O)C(C)(C)C)n2n(c1=O)CCOCC2
inactive: [1] 0.987 | [2] 0.978 | [3] 1.02 | [4] 0.957 | [5] 1.01 | [6] 0.873 | [7] 0.917 | [8] 0.852 | [9] 0.906 | [10] 1.05 | [11] 0.968 | [12] 0.884 | [13] 1.02 | [14] 0.943 | [15] 0.947 | [16] 1.03 | [17] 0.861 | [18] 1.01 | [19] 0.956

CNC(=O)CSP(=S)(OC)OC
inactive: [1] 0.944 | [2] 0.984 | [3] 0.967 | [4] 1.02 | [5] 1.04 | [6] 0.992 | [7] 0.978 | [8] 0.765 | [9] 0.957 | [10] 1.12 | [11] 0.999 | [12] 0.921 | [13] 1.06 | [14] 0.966 | [15] 0.971 | [16] 1 | [17] 0.948 | [18] 1.07 | [19] 0.975

COc1ccc(C(=CC(=O)N2CCOCC2)c2ccc(Cl)cc2)cc1OC (mixture of isomers)
inactive: [1] 0.973 | [2] 0.993 | [3] 0.998 | [4] 1.03 | [5] 1.06 | [6] 0.983 | [7] 0.973 | [8] 1.07 | [9] 0.974 | [10] 0.947 | [11] 0.986 | [12] 1.03 | [13] 1.07 | [14] 0.979 | [15] 1.05 | [16] 1.03 | [17] 1.02 | [18] 1.12 | [19] 0.961
